Compound activity (PubChem BioAssay)
Only some compounds are listed: those with a hit (about 3% of all), similar ones and a draw of the others.
KAT2A inh: blocks human GCN5L2 histone acetyltransferase; Q92830; GCN5L2 HAT assay, ThioGlo1 CoA-SH fluorescence; Potency, µM (highest dose often 58.9 µM), for inactives: top-dose activity change, negative = inhibition, actives largely listed as inhibitors; actives 0.21% (n = 390,000); AID 504327; note: % is set by controls: 0 for no effect and ±100 for the full control effect
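GCN5L2 (20 nM) in 50mM HEPES pH 7.5, 0.1mM EDTA, 0.01% Tween-20 preincubated 15 min with compounds at room temperature. Reaction started with H3(1-25) 75uM, acetyl-CoA 70uM, ThioGlo1 50uM; CoA-thiol fluorescence (Ex340/Em540) read at 0 and 20 min.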
VDR inhibitor: inhibitors of human vitamin D receptor; P11473; VDR-SRC2-3 peptide fluorescence polarization, 2 h; Potency, µM, for the others: max response, negative = inhibition, usual class: inhibitors; actives 0.93% (n = 400,000); AID 504847; note: % is set by controls: 0 for no effect and ±100 for the full control effect
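Inhibition of the VDR/SRC2-3 peptide interaction is quantified by fluorescence polarization. Compounds (23 nl, pintool) incubate with the reagents for 2 hours at ambient room temperature.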
PLK1 PBD block: inhibitors of human PLK1 polo-box domain binding; Plk1 PBD binding of FITC phosphopeptide, fluorescence polarization; Potency, µM, inactives show max response, negative = inhibition, actives largely listed as inhibitors; actives 2.8% (n = 360,000); AID 720504; note: series mostly up to about 57 µM; % is set by controls: 0 for no effect and ±100 for the full control effect; nearly all actives have a fitted effect of over 65% in size
TSG101-PTAP inh: blocks PTAP/TSG101 interaction to inhibit HIV-1 budding. Potency, µM (titrated, usually from 115 µM), inactives show at the highest dose activity change, negative = inhibition, actives largely listed as inhibitors. Q99816. 340,000 tested, under 10 active. Fluorescence polarization, FITC-PTAP peptide / Tsg101 binding; active = well fitted inhibition curve with a large enough effect in the main read-out, with a control signal flat, not every such curve was filed as active; inconclusive = small, poorly fitted or top-dose-only effect, or effect the other way, or a change in a side signal; inactive = no such curve, though single readings can be large or run the other way; note: % of control where 0% means no effect
Target sequence (Q99816 whole entry, looked up): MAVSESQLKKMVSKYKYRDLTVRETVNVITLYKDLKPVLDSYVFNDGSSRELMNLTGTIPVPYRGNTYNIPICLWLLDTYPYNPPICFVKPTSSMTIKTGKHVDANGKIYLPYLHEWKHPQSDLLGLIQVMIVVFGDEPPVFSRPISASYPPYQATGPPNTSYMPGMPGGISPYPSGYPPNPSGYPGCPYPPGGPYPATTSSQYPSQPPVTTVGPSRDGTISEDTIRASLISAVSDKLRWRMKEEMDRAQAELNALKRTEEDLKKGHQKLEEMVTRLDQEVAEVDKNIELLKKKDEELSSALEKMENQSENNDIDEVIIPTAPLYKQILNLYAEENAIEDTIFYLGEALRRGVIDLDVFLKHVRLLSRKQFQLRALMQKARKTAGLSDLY
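Fluorescence polarization binding of Tsg101 binding domain (10 uM final) to FITC-labeled PTAP peptide (50 nM final) in HEPES pH 7.5 buffer with NaCl, Tween 20, EDTA, TCEP. Compounds added before peptide; binding 20 min at RT.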
USP1-UAF1 inh: blocks the human USP1/UAF1 deubiquitinase complex; O94782; recombinant USP1/UAF1, Ub-Rhodamine cleavage fluorescence; Potency, µM (series often up to 57.1 µM), for the others: top-dose activity change, negative = inhibition, hits mostly inhibitors; actives 0.23% (n = 390,000); AID 743255; note: % is set by controls: 0 for no effect and ±100 for the full control effect; nearly all actives have a fitted effect of over 60% in size
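1 nM enzyme complex + cpd, 15 min RT; start with Ub-Rho 150nM final; kinetic fluorescence ex 480/em 540, 6 reads q60 s. Buffer 50mM HEPES pH 7.8, 0.5mM EDTA, 0.1 mg/ml BSA, 1mM TCEP, 0.01% Tween-20.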
VDR confirm: inhibits human vitamin D receptor, primary hit validation; AID 602199; Potency, µM, usual class: inhibitors; shares compounds with VDR inhibitor; VDR-coactivator inhibition assay, qHTS confirmation; actives 89% (n = 840)
VDR FP: blocks human VDR-coactivator binding in fluorescein assay | shares compounds with VDR inhibitor | VDR-coactivator binding, fluorescein fluorescence polarization | Potency, µM (titrated, usually from 57.1 µM), for inactives: at the top dose activity change, negative = inhibition, most hits filed as inhibitors | actives 48% (n = 840)
VDR bla: confirmation of human vitamin D receptor inhibitors in reporter cells | actives 23% (n = 840) | VDR beta-lactamase reporter cells, FRET ratio; cells co-treated with VDR agonist LG190178 | shares compounds with VDR inhibitor | Potency, µM (titrated, usually from 46.1 µM), inactives show top-dose activity change, negative = inhibition, most hits filed as inhibitors; note: % is set by controls: 0 for no effect and ±100 for the full control effect
VDR cytotox: cytotoxic in counter-screen for VDR inhibitors; shares compounds with VDR inhibitor; cytotoxicity counter-screen, cell viability, qHTS; Potency, µM (doses to about 48.3 µM), without a hit: at the highest dose activity change, negative = cytotoxicity, most hits filed as cytotoxic; actives 18% (n = 840);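 note: plate controls were DMSO for no effect and high-concentration cycloheximide for full effect; nearly all actives have a fitted effect of over 75% in size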
Numbers without * were called inactive; ? = inconclusive; / = no result shown. Unless noted, calls come from the whole dose curve; as a rule, active = well fitted curve in the direction sought with a large enough effect; inconclusive = small, poorly fitted or top-dose-only effect, or another doubt; inactive = no such curve, though single readings can be large; an effect the other way counts as inactive or inconclusive. Potency is the fitted concentration of half-maximal effect.

SMILES	KAT2A inh	VDR inhibitor	PLK1 PBD block	TSG101-PTAP inh	USP1-UAF1 inh	VDR confirm	VDR FP	VDR bla	VDR cytotox
CN(C)c1ccc(C(=S)N2CCN(c3ccc([N+](=O)[O-])cc3)CC2)cc1	?	79µM*	11µM*	-8%	-11%	27*	?	-11%	13%
CCCC(=O)OCCNc1cc(Sc2nc3ccccc3[nH]2)c2nonc2c1[N+](=O)[O-]	-11%	20µM*	1.9µM*	-5%	-9%	8.4*	?	?	23µM*
CSc1nnc(NC(=O)c2nc(S(=O)(=O)Cc3cccc(C)c3)ncc2Cl)s1	2%	14µM*	?	1%	-7%	4.2*	?	5.8µM*	16µM*
O=C(CSc1nc(=O)n(Cc2ccco2)c2c1CCC2)Nc1ccccc1C(F)(F)F	-1%	-1%	/	/	-4%	/	/	/	/
O=[N+]([O-])c1ccc(C2=Nn3c(Cn4nnc5ccccc54)nnc3SC2)cc1	17%	?	5.3µM*	-4%	-6%	?	8.9µM*	-1%	?
CCn1c(=NC(=O)c2ccc(S(=O)(=O)N3CCCC3)cc2)sc2cc(Br)ccc21	-2%	-1%	/	/	-2%	/	/	/	/
COc1ccccc1CNC(=O)c1cccc(NC(=O)N2CCSc3ncccc32)c1	-5%	0%	/	/	-5%	/	/	/	/
Cc1ccccc1/C=C/C(=O)c1ccc([N+](=O)[O-])o1	-9%	7.9µM*	?	0%	-18%	6*	3.2µM*	8.2µM*	21µM*
CC(C)c1nnc(NC(=O)c2nc(S(=O)(=O)Cc3ccc(F)cc3)ncc2Cl)s1	-4%	10µM*	-22%	0%	-20%	7.5*	3.5µM*	16µM*	10µM*
COc1cccc(C(=O)Oc2ccccc2/C=C\C(=O)c2cc3ccccc3o2)c1	-9%	?	-13%	-1%	-12%	2.8*	3.2µM*	?	-22%
Cc1cccc(C(C)C)c1NC(=O)c1ccc2c(c1)CCCN2S(C)(=O)=O	-4%	4%	/	/	-14%	/	/	/	/
CC(SC1=Nc2ccccc2C2CC=NN12)C(=O)NC1(C#N)CCCCC1 (stereo unspecified)	-2%	?	-9%	-6%	-24%	/	/	/	/
CC(C)Oc1ccc(C(=O)CCN2CCCCC2)cc1	-3%	?	?	-5%	-16%	7.1*	3.2µM*	?	-19%
COc1ccc(CN(C)Cc2c(O)ccc3ccccc23)cc1	-3%	2%	?	0%	-27%	/	/	/	/
CS(=O)(=O)c1ncc(Cl)c(C(=O)N(Cc2ccc(Cl)cc2)Cc2ccco2)n1	0%	25µM*	/	/	-22%	2.8*	3.5µM*	16µM*	19µM*
Cc1ccc(O)c(NC(=O)CCS(=O)(=O)c2nc(-c3cccs3)cc(C(F)(F)F)n2)c1	2%	20µM*	/	/	?	4.5*	7.9µM*	?	?
CCC1CCCCN1S(=O)(=O)c1ccc(NC(=O)c2nc(S(C)(=O)=O)ncc2Cl)cc1 (stereo unspecified)	-4%	20µM*	12µM*	3%	-21%	6*	3.2µM*	12µM*	9.2µM*
CC1(C)CC(=O)C(C(c2cccc([N+](=O)[O-])c2)C2C(=O)CC(C)(C)CC2=O)C(=O)C1	-6%	?	-22%	0%	-7%	/	/	/	/
O=C(Nc1cc2c(cc1C(=O)c1cccc(Br)c1)OCCO2)c1ccccc1F	-11%	-14%	/	/	-10%	/	/	/	/
O=C(O)CN1C(=O)/C(=C\c2cc(Br)ccc2OCc2ccc(Cl)cc2Cl)SC1=S	?	45µM*	12µM*	-8%	?	17*	18µM*	12%	?
CCOC(=O)c1c(-c2ccc(C)s2)csc1N	-14%	79µM*	5.3µM*	-8%	-6%	19*	11µM*	11%	23%
CCn1nc(C(=O)NCc2nnc3ccccn23)c2ccccc2c1=O	1%	10%	0%	0%	-16%	/	/	/	/
O=S(=O)(/N=C(\Sc1ccc(Cl)cc1)c1ccccc1)c1ccccc1	9%	?	2.7µM*	-2%	-21%	7.1*	22µM*	2%	-2%
C[C@H]1/C=C\CC(=O)NCc2cccc(c2)CNC(=O)N[C@H]1c1ccccc1	/	-5%	/	/	/	/	/	/	/
CCCCN(CC)CCCNC(=O)c1sc2nc(C)cc(C)c2c1-n1cccc1	-13%	7%	/	/	-26%	/	/	/	/
SMILES	KAT2A inh	VDR inhibitor	PLK1 PBD block	TSG101-PTAP inh	USP1-UAF1 inh	VDR confirm	VDR FP	VDR bla	VDR cytotox
O=C(CCCn1nnc2ccccc2c1=O)N[C@H](C(=O)O)c1ccccc1	-2%	-2%	-5%	1%	-13%	/	/	/	/
Cc1ccc(CNC(=O)c2ccc3c(c2)N(Cc2cccc(C)c2)C(=O)CS3)cc1	0%	-6%	/	/	-21%	/	/	/	/
CCOC(=O)c1c(C2COc3ccccc3O2)csc1NC(=O)c1ccco1 (stereo unspecified)	-29%	?	2.5µM*	-5%	-13%	?	2.2µM*	-25%	-4%
O=C(Nc1ccccc1)c1cccc2c(=O)c3c([nH]c12)CCCC3	-2%	2%	/	/	?	/	/	/	/
CCOC(=O)c1ccc(NC(=O)c2cc3sccc3n2Cc2ccc(Cl)cc2)cc1	-8%	0%	/	/	-8%	/	/	/	/
N#Cc1ccc(/C=C/C(=O)c2cccnc2)cc1	1%	11µM*	?	-4%	-14%	8.4*	?	?	?
COc1ccccc1NS(=O)(=O)c1cc(NC(=O)c2cccs2)ccc1N1CCCC1	-23%	22µM*	5.3µM*	0%	-28%	6*	?	10%	0%
CCN(CC)S(=O)(=O)c1cc(NC(=O)CSc2nc3c(cc2C#N)C(=O)CC(C)(C)C3)ccc1C	-6%	-5%	-2%	0%	-19%	/	/	/	/
[O-]/[N+](=C/c1ccc(F)cc1)c1ccc(Cl)cc1	1%	32µM*	?	-3%	-9%	24*	?	-13%	6%
C=CCn1c(N)c(C(=O)N2CCOCC2)sc1=S	-13%	-6%	?	-6%	-1%	/	/	/	/
N#CCCn1c(=O)c(-c2ccccc2)nc2cnc(N3CCOCC3)nc21	14%	-12%	/	/	/	/	/	/	/
COc1ccc(CCNC(=O)c2nn(-c3ccc(C)cc3)c(=O)c3c2c2ccccc2n3C)cc1OC	-3%	-11%	/	/	-2%	/	/	/	/
